Reference: PubChem BioAssay (EPA / NIEHS)
Inconclusive results are not listed. Calls of active or inactive are those of the source. Rule for the calls, unless noted: active = hit-call score of the fitted dose curve at least 0.9, where 1 is the maximum; inconclusive = response in the unintended direction; inactive = score below 0.9.

Tests used:
[1] = target: Nuclear receptor subfamily 1 group I member 2 (Mus musculus) (UniProt O54915); test: ATG_mPXR_XSP1: Attagene TRANS-FACTORIAL Multi-Species (XSP1) HepG2 Assay for mouse Pregnane X Receptor (PXR) (AID 2283803)
Outline: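 Transiently transfected HepG2 cells expressing a receptor-Gal4 chimera drive a GAL4-UAS reporter; 3 nM 6-alpha-fluorotestosterone included. Reporter mRNA read 24 h post-dose by RT-PCR and capillary electrophoresis; gain of signal relative to DMSO.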

[2] = target: GAL4 Transcription Factor (Internal Marker), GAL4 (gene 855828) (UniProt P04386); test: ATG_GAL4_XSP2: Attagene TRANS-FACTORIAL Multi-Species (XSP2) HepG2 Assay for GAL4 Transcription Factor (Internal Marker) (AID 2283814);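 note: GAL4 reporter mRNA background control in MRTU transfected cells not a receptor target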
Outline: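 HepG2 cells transiently transfected with GAL4-UAS reporter units, stimulated with 3 nM 6-alpha-fluorotestosterone plus 1.5 nM norgestrel, dosed 24 h. Reporter mRNA by RT-PCR/capillary electrophoresis; gain-of-signal fit versus DMSO, background control.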

[3] = target: chicken Estrogen Receptor (ERa), ESR1 (gene 396099) (UniProt P06212); test: ATG_chERa_XSP2: Attagene TRANS-FACTORIAL Multi-Species (XSP2) HepG2 Assay for chicken Estrogen Receptor (ERa) (AID 2283817);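 note: actives raise reporter signal above DMSO so AC50 reflects ER activation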
Outline: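 Transient MRTU transfection of HepG2 → 24 h chemical dosing → TriZol RNA, oligo(dT) RT → PCR, 6-FAM primer extension, HpaI digest → CE quantitation of chicken ERa-Gal4-driven reporter mRNA. Positive direction vs DMSO.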

[4] = ATG_M_19_XSP2: Attagene TRANS-FACTORIAL Multi-Species (XSP2) HepG2 Assay for M32 Transcription Factor (Internal Marker) (AID 2283822)
Outline: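 Internal background marker in a multi-species nuclear receptor TRANS panel: transfected HepG2 cells exposed 24 h, with 3 nM 6-alpha-fluorotestosterone and 1.5 nM norgestrel present. Readout is RT-PCR of reporter transcripts resolved by capillary electrophoresis, gain-of-signal versus DMSO.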

[5] = target: Nuclear receptor subfamily 1 group I member 2 (Mus musculus) (UniProt O54915); test: ATG_mPXR_XSP2: Attagene TRANS-FACTORIAL Multi-Species (XSP1) HepG2 Assay for mouse Pregnane X Receptor (PXR) (AID 2283831)
Outline: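 HepG2 cells transiently transfected with GAL4-UAS reporter units expressing chimeric NR-GAL4 proteins; reporter mRNA measured 24 h after dosing by RT-PCR with 6-FAM labelling and capillary electrophoresis, gain of signal relative to DMSO.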

PGR (gene 5241) = PGR (gene 5241) (UniProt P06401); test: TOX21_PR_BLA_Followup_Antagonist_ratio: Tox21 HEK293 Progesterone Receptor (PR) Antagonism Beta-lactamase Follow-Up Assay, Ratio (AID 2283934)
Outline: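 HEK293T PR-UAS-bla, 2% CS-FBS; 6 hr plating, then cpd + R5020 (1 nM final), 16 hr 37C/5% CO2. B/G FRET substrate 2 h RT. Ratio ch2/ch1 vs DMSO; CellTiter-Glo viability multiplexed, autofluorescence checked.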

[6] = read-out: Tissue plasminogen activator (tPA), PLAT (gene 5327); test: BSK_BE3C_tPA: BioMAP Diversity Plus: BE3C Assay for Tissue plasminogen activator (tPA) Biomarker Activity (AID 2283041; active = hit-call score of the fitted dose curve at least 0.9, where 1 is the maximum; inactive = score below 0.9;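 note: tPA level quantified by ELISA one day after compound addition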); conditions: primary human bronchial epithelial cells; actives raise or lower the signal
Outline: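 Primary human lung bronchial epithelial cultures receive test chemical; after 24 h, tPA is quantified by ELISA, and gain or loss of signal is fitted bidirectionally relative to DMSO baseline.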

[7] = target: human CYP2D6, CYP2D6 (gene 1565) (UniProt P10635); test: NVS_ADME_hCYP2D6: NovaScreen (NVS) CYP450-related Enzyme Activity (ADME) Assay for human CYP2D6 (AID 2283107)
Outline: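 Cell-free assay using recombinant enzyme expressed in insect cells, with fluorescence-intensity readout of enzyme activity 1 hour after chemical dosing. Loss of signal versus acetonitrile negative control indicates inhibition. Primary screen ran in duplicate at 10 uM; actives were retested in concentration series.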

rat CYP2C6, gene 293989 = test: NVS_ADME_rCYP2C6: NovaScreen (NVS) CYP450-related Enzyme Activity (ADME) Assay for rat CYP2C6 (AID 2283120)
Outline: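 Cell-free recombinant rat CYP2C6 with fluorogenic substrate, read by fluorescence 1 h after dosing; acetonitrile as negative control. Primary screen at 10 uM in duplicate, actives then in concentration-response up to 20 uM.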

rat CYP3A1, gene 25642 = test: NVS_ADME_rCYP3A1: NovaScreen (NVS) CYP450-related Enzyme Activity (ADME) Assay for rat CYP3A1 (AID 2283126)
Outline: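 Cell-free recombinant CYP assay with fluorescent substrate, read 0.5 h after dosing. Screened at 10 uM in duplicate, hits at up to 20 uM in concentration-response; loss of signal versus acetonitrile baseline.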

[8] = target: Androgen Receptor/SRC-1 Co-activator, AR (gene 367) (UniProt P10275); test: OT_AR_ARSRC1_0960: Odyssey Thera (OT) 16-hour HEK293T Protein-Complementation Assay for Androgen Receptor/SRC-1 Co-activator (AID 2283353);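 note: actives raise the signal above DMSO so potency reflects increased AR and SRC-1 complex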
Outline: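 Split-Venus PCA, AR/SRC-1 fusions, stable HEK293T; 16 h compound exposure; imaged at 488 and 635 nm; N/C ratio (488 nm channel), min 400 cells/image; positive-direction fit, DMSO baseline.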

[9] = target: Androgen Receptor/SRC-1 Co-activator, AR (gene 367) (UniProt P10275); test: OT_AR_ARSRC1_0480: Odyssey Thera (OT) 8-hour HEK293T Protein-Complementation Assay for Androgen Receptor/SRC-1 Co-activator (AID 2283354);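 note: hits raise the complementation signal above DMSO so AC50 marks enhancers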
Outline: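 Measures AR/SRC-1 binding by Venus YFP fragment complementation in HEK293T stable lines at 8 h post-dose. Imaging quantifies the 488nm nucleus/cytoplasm ratio in ≥400 cells; DMSO defines baseline.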

[10] = target: Agonist Androgen Response Element (ARE), AR (gene 367) (UniProt P10275); test: OT_AR_ARELUC_AG_1440: Odyssey Thera (OT) 24-hour CHO-K1 Luciferase Assay for Agonist Androgen Response Element (ARE) (AID 2283379)
Outline: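 Agonist mode, 24 h exposure in CHO-K1 ARE-luciferase cells; values reflect luminescence induction over vehicle.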

[11] = target: Nucleoli Translocation, AR (gene 367) (UniProt P10275); test: UPITT_HCI_U2OS_AR_TIF2_Nucleoli_Antagonist: University of Pittsburgh U2OS Androgen Receptor-Transcriptional Intermediary Factor 2 (AR-TIF2) Antagonism High Content Imaging Assay for Nucleoli Translocation (AID 2283997)
Outline: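 Measured quantity was AR-RFP fluorescence localized to nucleoli in engineered U2OS cells also bearing TIF2-GFP, acquired on automated high-content imagers. Primary testing used 20 uM compound; actives were confirmed in triplicate wells.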

[12] = CCTE_Shafer_MEA_dev_firing_rate_mean: CCTE's Neural Network Formation Assay for Mean Firing Rate, Shafer Lab (AID 2284031; active = hit-call score of the fitted dose curve at least 0.9, where 1 is the maximum; inactive = score below 0.9;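 note: curve fitted for loss of firing so AC50 reflects decreased mean firing rate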)
Outline: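 Rat primary cortical neurons were seeded on multielectrode arrays and treated from plating through day 12, with redosing at each feed. Spontaneous spiking was recorded four times; mean firing rate AUC was fitted downward against DMSO.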

[13] = CCTE_Shafer_MEA_dev_per_burst_spike_percent: CCTE's Neural Network Formation Assay for Percent of Spikes in a Burst, Shafer Lab (AID 2284032; active = hit-call score of the fitted dose curve at least 0.9, where 1 is the maximum; inactive = score below 0.9;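 note: fitted as a decrease in burst spike percentage below DMSO baseline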)
Outline: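 Rat primary cortical neurons on 16-electrode MEA wells, dosed from plating day 0 for 12 days with renewal on DIV 5 and 9; spikes-in-bursts percentage averaged over bursting electrodes, collapsed as AUC across days 5, 7, 9, 12; loss direction versus DMSO.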

[14] = CCTE_Shafer_MEA_dev_active_electrodes_number: CCTE's Neural Network Formation Assay for Number of Active Electrodes, Shafer Lab (AID 2284040);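 note: potency for loss of active electrodes versus DMSO so lower counts are hits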
Outline: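 Primary rat cortical neurons on 16-electrode MEA wells, exposed from day 0 through day 12 with compound renewed at DIV 5 and 9 feeds. Active electrodes (mean firing ≥5 spikes/min) counted at DIV 5, 7, 9, 12; trapezoidal AUC across days, loss-of-signal versus DMSO.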

[15] = CCTE_Shafer_MEA_dev_burst_rate: CCTE's Neural Network Formation Assay for Burst Rate, Shafer Lab (AID 2284042; active = hit-call score of the fitted dose curve at least 0.9, where 1 is the maximum; inactive = score below 0.9;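 note: potency for loss of burst rate below DMSO control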)
Outline: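 Developmental network assay measuring how 12-day exposure of rat cortical neuron cultures alters bursting on extracellular MEA recordings. Values are AUC of well-mean burst rate across four recording days, relative to DMSO vehicle.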

[16] = CCTE_Shafer_MEA_dev_bursting_electrodes_number: CCTE's Neural Network Formation Assay for Number of Bursting Electrodes, Shafer Lab (AID 2284043);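 note: potency is for loss of bursting electrodes relative to DMSO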
Outline: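 Read-out is the per-well number of electrodes bursting at least once every 2 minutes, recorded on days 5, 7, 9 and 12 and collapsed by trapezoidal area under the curve. Cultures were primary rat cortical neurons on MEA plates, treated continuously from plating.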

[17] = CCTE_Shafer_MEA_dev_per_burst_interspike_interval: CCTE's Neural Network Formation Assay for Burst Interspike Interval, Shafer Lab (AID 2284044; active = hit-call score of the fitted dose curve at least 0.9, where 1 is the maximum; inactive = score below 0.9;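 note: mean spike spacing inside bursts as AUC over recordings on days 5 7 9 12; potency for a decrease of within-burst interspike interval below DMSO level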)
Outline: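 Rat cortical primary cultures, 16 electrodes/well; compound from plating, renewed with full media change DIV 5 and 9. Spikes via adaptive detector; per-burst ISI well-mean over active bursting electrodes; AUC of DIV 5/7/9/12 recordings; loss-direction fit vs DMSO.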

Androgen Receptor/SRC-1 Co-activator, AR (gene 367), sequence (P10275 whole entry, looked up, the tested form may be a part): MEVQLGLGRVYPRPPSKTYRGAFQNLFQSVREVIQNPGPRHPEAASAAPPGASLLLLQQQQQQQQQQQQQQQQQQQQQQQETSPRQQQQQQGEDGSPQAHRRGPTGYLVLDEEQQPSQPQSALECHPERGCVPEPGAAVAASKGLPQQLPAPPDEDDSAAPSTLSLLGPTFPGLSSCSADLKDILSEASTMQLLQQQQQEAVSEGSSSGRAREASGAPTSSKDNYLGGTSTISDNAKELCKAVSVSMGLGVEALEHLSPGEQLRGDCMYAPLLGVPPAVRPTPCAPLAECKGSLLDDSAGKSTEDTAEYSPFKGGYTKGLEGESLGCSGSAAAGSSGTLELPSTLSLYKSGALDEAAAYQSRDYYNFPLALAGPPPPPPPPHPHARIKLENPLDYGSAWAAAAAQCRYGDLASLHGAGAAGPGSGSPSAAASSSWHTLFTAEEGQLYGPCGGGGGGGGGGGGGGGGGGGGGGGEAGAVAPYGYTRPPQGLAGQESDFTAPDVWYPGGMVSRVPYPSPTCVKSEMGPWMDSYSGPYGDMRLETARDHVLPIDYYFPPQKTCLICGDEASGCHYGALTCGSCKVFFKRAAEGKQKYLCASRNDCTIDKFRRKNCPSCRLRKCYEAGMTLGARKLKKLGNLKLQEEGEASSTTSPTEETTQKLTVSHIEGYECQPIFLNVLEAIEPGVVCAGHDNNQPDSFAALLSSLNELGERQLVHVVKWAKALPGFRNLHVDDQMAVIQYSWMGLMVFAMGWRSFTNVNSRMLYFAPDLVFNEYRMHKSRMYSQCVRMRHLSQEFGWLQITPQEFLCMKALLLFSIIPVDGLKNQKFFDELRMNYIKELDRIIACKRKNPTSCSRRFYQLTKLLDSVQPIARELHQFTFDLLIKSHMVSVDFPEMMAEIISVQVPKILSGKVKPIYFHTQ
Nuclear receptor subfamily 1 group I member 2 (Mus musculus), sequence (O54915 whole entry, looked up, the tested form may be a part): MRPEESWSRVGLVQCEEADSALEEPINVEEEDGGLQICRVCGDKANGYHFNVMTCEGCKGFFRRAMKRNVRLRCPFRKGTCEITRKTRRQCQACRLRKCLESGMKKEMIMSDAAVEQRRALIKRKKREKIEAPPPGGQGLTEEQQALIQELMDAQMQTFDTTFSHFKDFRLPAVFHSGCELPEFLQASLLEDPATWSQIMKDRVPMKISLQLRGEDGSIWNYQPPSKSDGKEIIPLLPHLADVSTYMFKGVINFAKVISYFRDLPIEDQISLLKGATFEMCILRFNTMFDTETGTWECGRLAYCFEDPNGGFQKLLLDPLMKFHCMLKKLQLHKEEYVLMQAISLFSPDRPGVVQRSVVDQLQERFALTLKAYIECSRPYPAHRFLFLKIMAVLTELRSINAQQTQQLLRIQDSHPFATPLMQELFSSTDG
Agonist Androgen Response Element (ARE), AR (gene 367), sequence (P10275 whole entry, looked up): as the sequence (P10275 whole entry, looked up, the tested form may be a part) above
Nucleoli Translocation, AR (gene 367), sequence (P10275 whole entry, looked up): as the sequence (P10275 whole entry, looked up, the tested form may be a part) above
PGR (gene 5241), sequence (P06401 whole entry, looked up): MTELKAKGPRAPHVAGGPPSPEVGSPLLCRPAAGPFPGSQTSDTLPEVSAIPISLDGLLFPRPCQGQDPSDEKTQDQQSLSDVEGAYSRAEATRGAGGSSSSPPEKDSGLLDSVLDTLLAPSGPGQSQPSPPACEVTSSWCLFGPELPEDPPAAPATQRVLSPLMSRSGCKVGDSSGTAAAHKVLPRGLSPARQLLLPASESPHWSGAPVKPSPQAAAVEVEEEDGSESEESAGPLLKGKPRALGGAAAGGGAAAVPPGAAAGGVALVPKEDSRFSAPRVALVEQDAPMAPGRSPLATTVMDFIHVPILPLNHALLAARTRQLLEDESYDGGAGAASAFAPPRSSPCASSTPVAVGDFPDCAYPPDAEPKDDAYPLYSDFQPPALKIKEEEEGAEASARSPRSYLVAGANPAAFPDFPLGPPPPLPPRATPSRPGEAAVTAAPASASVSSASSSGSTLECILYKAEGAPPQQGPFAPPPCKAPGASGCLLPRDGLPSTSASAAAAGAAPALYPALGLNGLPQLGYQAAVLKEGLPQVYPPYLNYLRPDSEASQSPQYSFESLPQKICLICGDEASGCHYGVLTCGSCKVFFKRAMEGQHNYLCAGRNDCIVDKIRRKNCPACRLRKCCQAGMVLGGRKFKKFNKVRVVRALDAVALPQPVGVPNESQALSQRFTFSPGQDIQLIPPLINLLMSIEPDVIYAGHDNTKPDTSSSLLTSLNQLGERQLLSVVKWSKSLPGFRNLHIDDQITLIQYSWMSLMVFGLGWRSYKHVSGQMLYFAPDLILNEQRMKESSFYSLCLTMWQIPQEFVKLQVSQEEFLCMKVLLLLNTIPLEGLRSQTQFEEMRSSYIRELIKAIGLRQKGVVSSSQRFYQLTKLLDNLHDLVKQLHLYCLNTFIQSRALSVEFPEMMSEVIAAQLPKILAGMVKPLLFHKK
human CYP2D6, CYP2D6 (gene 1565), sequence (P10635 whole entry, looked up): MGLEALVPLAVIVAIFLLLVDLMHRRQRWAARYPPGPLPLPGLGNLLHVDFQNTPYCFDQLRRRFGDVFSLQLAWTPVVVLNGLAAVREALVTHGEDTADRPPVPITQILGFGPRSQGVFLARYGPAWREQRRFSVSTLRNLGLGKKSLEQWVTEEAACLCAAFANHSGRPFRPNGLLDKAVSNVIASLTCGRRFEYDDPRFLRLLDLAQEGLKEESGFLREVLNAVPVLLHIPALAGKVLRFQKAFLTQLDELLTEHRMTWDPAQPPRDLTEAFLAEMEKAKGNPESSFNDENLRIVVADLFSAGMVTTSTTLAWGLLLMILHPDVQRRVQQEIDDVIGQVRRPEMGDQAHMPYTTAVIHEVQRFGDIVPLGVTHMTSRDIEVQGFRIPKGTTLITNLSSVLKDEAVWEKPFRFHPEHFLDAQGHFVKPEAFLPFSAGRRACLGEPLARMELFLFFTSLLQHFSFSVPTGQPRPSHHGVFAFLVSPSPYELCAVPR
GAL4 Transcription Factor (Internal Marker), GAL4 (gene 855828), sequence (P04386 whole entry, looked up, the tested form may be a part): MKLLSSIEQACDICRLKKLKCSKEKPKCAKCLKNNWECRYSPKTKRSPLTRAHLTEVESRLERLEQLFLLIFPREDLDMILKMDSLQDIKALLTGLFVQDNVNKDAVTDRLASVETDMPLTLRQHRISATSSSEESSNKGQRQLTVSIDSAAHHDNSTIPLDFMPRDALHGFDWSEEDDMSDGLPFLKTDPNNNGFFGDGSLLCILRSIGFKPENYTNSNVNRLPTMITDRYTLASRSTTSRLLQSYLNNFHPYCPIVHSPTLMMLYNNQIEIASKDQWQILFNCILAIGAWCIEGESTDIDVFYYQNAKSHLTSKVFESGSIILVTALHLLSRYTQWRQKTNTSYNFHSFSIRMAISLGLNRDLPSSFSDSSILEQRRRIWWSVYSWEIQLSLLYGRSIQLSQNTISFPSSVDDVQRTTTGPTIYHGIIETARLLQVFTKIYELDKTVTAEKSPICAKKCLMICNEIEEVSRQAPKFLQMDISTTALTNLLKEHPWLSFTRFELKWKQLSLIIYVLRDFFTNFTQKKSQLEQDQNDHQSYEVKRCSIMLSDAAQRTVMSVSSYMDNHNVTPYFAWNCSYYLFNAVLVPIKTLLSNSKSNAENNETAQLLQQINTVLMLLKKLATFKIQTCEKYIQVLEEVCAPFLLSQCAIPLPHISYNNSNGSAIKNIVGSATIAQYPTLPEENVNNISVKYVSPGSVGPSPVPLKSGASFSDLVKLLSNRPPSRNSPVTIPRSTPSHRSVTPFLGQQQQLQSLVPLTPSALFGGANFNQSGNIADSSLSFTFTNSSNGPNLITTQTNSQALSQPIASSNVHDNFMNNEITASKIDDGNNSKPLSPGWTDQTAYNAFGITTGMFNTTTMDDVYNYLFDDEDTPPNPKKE
chicken Estrogen Receptor (ERa), ESR1 (gene 396099), sequence (P06212 whole entry, looked up, the tested form may be a part): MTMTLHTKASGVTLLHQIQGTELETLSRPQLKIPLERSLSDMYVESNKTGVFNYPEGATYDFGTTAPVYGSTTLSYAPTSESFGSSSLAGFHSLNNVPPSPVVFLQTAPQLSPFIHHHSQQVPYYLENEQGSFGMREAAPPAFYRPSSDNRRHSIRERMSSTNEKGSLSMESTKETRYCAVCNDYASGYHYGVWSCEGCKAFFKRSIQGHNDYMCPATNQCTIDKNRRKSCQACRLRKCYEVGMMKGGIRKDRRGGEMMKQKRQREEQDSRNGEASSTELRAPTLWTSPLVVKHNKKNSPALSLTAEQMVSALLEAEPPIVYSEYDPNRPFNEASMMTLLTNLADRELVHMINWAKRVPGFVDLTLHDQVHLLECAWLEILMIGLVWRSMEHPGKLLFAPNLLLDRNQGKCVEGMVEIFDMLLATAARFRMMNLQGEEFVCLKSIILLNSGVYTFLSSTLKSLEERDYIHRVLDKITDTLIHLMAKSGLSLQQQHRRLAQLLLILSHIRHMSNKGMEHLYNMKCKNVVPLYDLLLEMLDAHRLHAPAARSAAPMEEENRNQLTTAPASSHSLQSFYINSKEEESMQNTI

SMILES: CC(=O)c1cc2c(cc1C)C(C)(C)C(C)CC2(C)C (stereo not given)
- AC50 [1]: 1 µM (active)
- outcome [2]: inactive
- outcome [3]: inactive
- outcome [4]: inactive
- AC50 [5]: 1.8 µM (active)
- AC50 (PGR (gene 5241)): 5.67 µM (active)

SMILES: CC1(C)[C@H](C(=O)O[C@H](C#N)c2cccc(Oc3ccccc3)c2)[C@@H]1C=C(Br)Br
- outcome [6]: inactive
- AC50 [7]: 2.27 µM (active)
- outcome (rat CYP2C6, gene 293989): inactive
- outcome (rat CYP3A1, gene 25642): inactive
- outcome [8]: inactive
- outcome [9]: inactive
- outcome [10]: inactive
- outcome [11]: inactive
- AC50 [12]: 3.1 µM (active)
- AC50 [13]: 7.16 µM (active)
- AC50 [14]: 8.89 µM (active)
- AC50 [15]: 3.86 µM (active)
- AC50 [16]: 3.71 µM (active)
- AC50 [17]: 15 µM (active)
